Data as given in PubChem BioAssay AID1159580 (chemical genetic matrix, 2015).
In all, about 5,500 compounds went through this assay and about 2,000 (36%) were called active. Not shown: some 18% with an inconclusive outcome. Cut-off read from the data, not from the text of the source: active = normalized growth mostly below about 0.91 (no sharp cut-off); inconclusive = no clear call, values can overlap the other calls; inactive = mostly above about 0.92. The list shows a part of the results.

Assay: chemical genetic growth profiling, strain panel (AID 1159580);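 note: tested at 20 µM; growth read once vehicle control cultures reached saturation at 30 °C; 1 = growth at the plate median or of vehicle wells; lower values mean less growth of the strain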
Settings: S. cerevisiae deletion strains, growth OD
[1] = locus YAL040C, strain CLN3, hits give low values
[2] = locus YCL061C, strain MRC1 (second series), hits give low values
[3] = locus YDR150W, strain NUM1, hits give low values
[4] = locus YDR363W, strain ESC2, hits give low values
[5] = locus YER002W, strain NOP16, hits give low values
[6] = locus YMR263W, strain SAP30, hits give low values
[7] = locus YMR307W, strain GAS1, hits give low values
[8] = locus YNL175C, strain NOP13, hits give low values
[9] = locus YNL197C, strain WHI3, hits give low values
[10] = locus YNL224C, strain SQS1, hits give low values
[11] = locus YOR083W, strain WHI5 (second series), hits give low values

Measured: normalized growth

C/C(=C\c1ccc(C(=O)O)cc1)c1ccc2c(c1)C(C)(C)CCC2(C)C
inactive: [1] 1.04 | [2] 1.02 | [3] 1.01 | [4] 1.02 | [5] 1 | locus YJR075W, strain HOC1, hits give low values 1.01 | [6] 1.01 | [7] 1.02 | locus YNL128W, strain TEP1, hits give low values 0.994 | [8] 0.994 | [9] 0.965 | [10] 1 | locus YNL322C, strain KRE1, hits give low values 1.03 | [11] 1.01 | locus YPL241C, strain CIN2, hits give low values 1.01

CC(N)(C(=O)O)c1ccc(C(=O)O)cc1 (stereo not drawn)
active: [1] 1.12 [resistant]
inactive: locus YAL013W, strain DEP1, hits give low values 1.01 | [2] 1.01 | [3] 0.998 | [4] 1.03 | [5] 0.995 | locus YGR229C, strain SMI1, hits give low values 1.01 | [6] 0.996 | [7] 1 | [8] 1 | [9] 1.02 | [10] 1 | [11] 1.02
